Assay [1] has as its target Thyrotropin receptor (Homo sapiens) (UniProt P16473). The assay can be described thus: qHTS assay to identify small molecule agonists of the thyroid stimulating hormone receptor (TSHR) signaling pathway (AID 1224843; calls by dose curve; also: nearly all actives have a fitted effect of over 45% in size). A digest of the protocol: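 HEK293/TSHR, 800 cells/well; cpd 30 min RT; add cAMP-d2 + anti-cAMP-cryptate, 1 h RT; fluorescence read on plate reader. 15-pt titration, n=3.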
(In general: qHTS replaces the single test concentration by a dilution series.)

Assay [2] can be described thus: qHTS assay to identify small molecule agonists of the hypoxia (HIF-1) signaling pathway - cell viability counter screen (AID 1224844; calls by dose curve; also: nearly all actives have a fitted effect of over 50% in size). In a few lines:
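HRE-bla ME-180; 0.5% dFBS; cpd 17 h, 37C, 5% CO2; CellTiter-Glo lum., 30 min RT, post-FRET read, same wells.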

Assay [3] is described as follows: qHTS assay to identify small molecule agonists of H2AX (AID 1224845; active = well fitted activation curve with a large enough effect in the signal ratio in the repeat runs, not every such curve was filed as active; the % refers to the signal ratio; also: potency is read from the fitted curve at half-maximal effect). A digest of the protocol: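 Wild-type CHO-K1 cells, plated overnight, exposed 3hr at 37C to 15 concentrations (0.76% DMSO final). Lysed, then HTRF anti-pH2AX (S139) cryptate and anti-H2AX-d2 antibodies, 24 hr room temperature; 665/620 nm emission read.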
Assay [4] is described as follows: qHTS assay to identify small molecule agonists of the hypoxia (HIF-1) signaling pathway (AID 1224846; active = well fitted activation curve with a large enough effect in the signal ratio in the repeat runs, not every such curve was filed as active; the % refers to the signal ratio). In a few lines: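 Reporter induction in HRE-bla ME-180 cells is taken as agonism: cells sit 5 hrs after plating, receive compounds or DMSO only, incubate 17 hrs at 37C under 5% CO2, and are loaded with CCF4-AM for beta-lactamase FRET measurement.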
A short description of assay [5]: qHTS RealTime-Glo MT Cell Viability Assay in HepG2 cells - 24 hour (AID 1224867). Also: nearly all actives have a fitted effect of over 50% in size. A digest of the protocol:
(§1)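 Real-time, nonlytic viability: 600 HepG2 cells/well mixed with NanoLuc enzyme plus prosubstrate; 5 h settle, compound (DMSO) added by pintool; luminescence monitored over 40 h at 37 C.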

The nature of assay [6]: qHTS RealTime-Glo MT Cell Viability Assay in HEK293 cells - 32 hour (AID 1224868). Also: nearly all actives have a fitted effect of over 50% in size. Also: potency is read from the fitted curve at half-maximal effect. A digest of the protocol: (§2)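 Cells + reagent dispensed (600 cells/well, HEK293) → 5 h at 37 C/5% CO2 → 23 nL compound in DMSO pinned → 40 h at 37 C → luminescence read at 0, 8, 16, 24, 32, 40 h.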
The nature of assay [7]: A CellTox Green Cytotoxicity Assay to monitor cytotoxicity in HEK293 cells - 0 hour (AID 1224869). Also: nearly all actives have a fitted effect of over 50% in size. In a few lines: (§3)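 Tox21 screen in HEK293: membrane-impermeant cyanine dye fluoresces on binding dead-cell DNA; compound pinned 5 h post-seeding, plates held at 37 C, signal read repeatedly through 40 h.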
The nature of assay [8]: qHTS RealTime-Glo MT Cell Viability Assay in HepG2 cells - 40 hour (AID 1224870). Also: nearly all actives have a fitted effect of over 50% in size. In a few lines: (§4)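 HepG2 cells (600/well) mixed with RealTime-Glo MT reagent, settled 5 h at 37 C/5% CO2 before compound addition. Nonlytic NanoLuc luminescence from viable-cell prosubstrate reduction read repeatedly during 40 h treatment at 37 C.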
Assay [9] in a line: qHTS RealTime-Glo MT Cell Viability Assay in HEK293 cells - 16 hour (AID 1224872). Also: nearly all actives have a fitted effect of over 50% in size. Also: potency is read from the fitted curve at half-maximal effect. In a few lines: as §2
Assay [10] can be described thus: qHTS RealTime-Glo MT Cell Viability Assay in HepG2 cells - 8 hour (AID 1224873). Also: nearly all actives have a fitted effect of over 55% in size. A digest of the protocol: as §4
Assay [11] is described as follows: qHTS RealTime-Glo MT Cell Viability Assay in HEK293 cells - 40 hour (AID 1224874). Also: nearly all actives have a fitted effect of over 50% in size. Also: potency is read from the fitted curve at half-maximal effect. To be noted: RealTime-Glo luminescence; max response: active compounds read low. A digest of the protocol: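 HEK293 + NanoLuc + prosubstrate, 600 cells/well; 5 h, 37 C/5% CO2; compound 23 nL in DMSO by pintool; 37 C; luminescence read at 0, 8, 16, 24, 32 and 40 h time points.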
Assay [12] in a line: A CellTox Green Cytotoxicity Assay to monitor cytotoxicity in HEK293 cells - 24 hour (AID 1224875). Also: nearly all actives have a fitted effect of over 45% in size. In a few lines:
as §3

Assay [13] can be described thus: qHTS RealTime-Glo MT Cell Viability Assay in HepG2 cells - 32 hour (AID 1224877). Also: nearly all actives have a fitted effect of over 55% in size. A digest of the protocol: as §1
The nature of assay [14]: A CellTox Green Cytotoxicity Assay to monitor cytotoxicity in HepG2 cells - 40 hour (AID 1224879). Also: nearly all actives have a fitted effect of over 40% in size. Also: potency is read from the fitted curve at half-maximal effect. In a few lines: (§5)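 Measurements at 0, 8, 16, 24, 32 and 40 h of treatment captured CellTox Green fluorescence in HepG2 cells that had been co-plated with reagent and preincubated 5 h at 37 C/5% CO2.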
Assay [15] is described as follows: qHTS assay to identify small molecule antagonists of the estrogen related receptor (ERR) signaling pathway from Tox21 library (AID 1224848). Also: nearly all actives have a fitted effect of over 50% in size. A digest of the protocol:
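Compounds dissolved in DMSO are pin-transferred onto ERR reporter cells (2,000 per well) that have settled for 6 h at 37 C. Plates then incubate 18 h at 37 C before ONE-Glo luciferase reagent and a luminescence read 30 min later.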

Assay [16] can be described thus: qHTS assay to identify small molecule agonists of the estrogen related receptor (ERR) signaling pathway from Tox21 library (AID 1224849; calls by dose curve; also: nearly all actives have a fitted effect of over 15% in size). To be noted: ERR reporter cell line, ONE-Glo luciferase, 18 h; at 92.4 µM (top of the series) unless noted. In a few lines: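 Tox21 compounds tested for ERR agonism in an NTP reporter cell line: 18 h treatment at 37 C, then ONE-Glo luminescence.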

Assay [17] in a line: A CellTox Green Cytotoxicity Assay to monitor cytotoxicity in HEK293 cells - 40 hour (AID 1224871). Also: nearly all actives have a fitted effect of over 45% in size. A digest of the protocol: as §3
A short description of assay [18]: A CellTox Green Cytotoxicity Assay to monitor cytotoxicity in HepG2 cells - 16 hour (AID 1224876). Also: nearly all actives have a fitted effect of over 45% in size. In a few lines:
as §5

Assay [19] in a line: A CellTox Green Cytotoxicity Assay to monitor cytotoxicity in HepG2 cells - 24 hour (AID 1224878). Also: nearly all actives have a fitted effect of over 45% in size. A digest of the protocol:
as §5

Assay [20] in a line: qHTS assay to identify small molecule agonists of H2AX - cell viability counter screen (AID 1224847; calls by dose curve; also: top concentration of the series differs between compounds; nearly all actives have a fitted effect of over 30% in size). A digest of the protocol: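 Read-out: CellTiter-Glo luminescence, 30 min RT. Cells: wild-type CHO-K1, 1000/well, 10% FBS, plated overnight at 37C. Treatment: 15 concentrations, 3 hr, 37C, 0.76% DMSO.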

Unmarked numbers belong to inactive results. Records with an inconclusive call do not appear. Activity calls are given as the source filed them. Unless noted, calls follow the shape of the dose curve; as a rule, active = well fitted curve in the direction sought with a large enough effect in the repeat runs; inconclusive = weak or mixed curves; inactive = no such curve, though single readings can be large; an effect the other way counts as inactive or inconclusive.
% is scaled to controls: 0 for no effect and ±100 for the full control effect.

Thyrotropin receptor (Homo sapiens), sequence (P16473 whole entry, looked up): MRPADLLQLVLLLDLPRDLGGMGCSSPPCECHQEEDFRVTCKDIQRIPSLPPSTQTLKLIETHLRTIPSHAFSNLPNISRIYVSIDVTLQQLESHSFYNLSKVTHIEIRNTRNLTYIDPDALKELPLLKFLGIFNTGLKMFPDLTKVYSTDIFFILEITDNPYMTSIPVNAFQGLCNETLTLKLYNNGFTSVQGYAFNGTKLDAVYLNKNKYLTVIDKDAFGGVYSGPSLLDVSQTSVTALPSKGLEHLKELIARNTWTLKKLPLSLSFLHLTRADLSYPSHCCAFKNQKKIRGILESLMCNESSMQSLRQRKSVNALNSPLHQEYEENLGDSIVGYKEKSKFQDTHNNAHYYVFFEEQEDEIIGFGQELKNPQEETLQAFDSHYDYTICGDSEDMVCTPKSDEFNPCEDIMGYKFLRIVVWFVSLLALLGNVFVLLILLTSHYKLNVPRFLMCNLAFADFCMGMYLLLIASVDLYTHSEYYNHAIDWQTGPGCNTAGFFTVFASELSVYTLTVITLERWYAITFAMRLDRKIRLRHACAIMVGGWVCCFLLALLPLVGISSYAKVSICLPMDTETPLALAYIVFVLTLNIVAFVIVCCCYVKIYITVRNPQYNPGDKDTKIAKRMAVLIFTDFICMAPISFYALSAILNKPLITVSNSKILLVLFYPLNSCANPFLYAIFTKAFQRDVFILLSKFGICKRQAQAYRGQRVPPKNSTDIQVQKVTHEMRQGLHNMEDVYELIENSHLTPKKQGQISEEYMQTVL

Regarding `Oc1ccc(Oc2ccccc2)cc1`, the Potency entry in assay [1], in [2], in assay [7], in assay [8], in assay [12] and in [13] was “inactive” each time. Moreover, the Potency is 38.1 µM (active) in assay [3]; 16.5 µM (active) in assay [6]; 14.7 µM (active) in assay [9]; 14.7 µM (active) in assay [11]; 36.9 µM (active) in [14]. The outcome in [4], in assay [5] and in assay [10] was inactive.
For the compound `OCCc1ccncc1`, the Potency result in assay [1], in assay [2], in [3], in assay [15], in assay [6] and in assay [7] was “inactive” in each case. For the same compound, the Potency result in assay [17], in [9], in assay [12], in assay [18], in assay [13] and in [19] was “inactive” throughout. Further, the Potency result in [14] is “inactive”. The compound was classed as inactive in [4] and in assay [10]. Moreover, the activity change, positive = activation in assay [16] was 1.06%. Moreover, in [11], the max response is -8.09%.
On to `Clc1nc2ccccc2nc1Cl`, for which the Potency result in assay [1], in assay [2], in [3], in [20], in assay [7] and in [8] was “inactive” throughout. In addition, the Potency result in assay [17], in [9], in assay [12], in assay [18], in assay [13] and in [19] was “inactive” throughout. The Potency result in [14] was “inactive”. Besides, the compound was classed as inactive in assay [4], in assay [5] and in assay [10].
As for `CC(C)=CCCC(C)C=O` (stereo not drawn), the Potency result in assay [1], in assay [2], in assay [3], in assay [6], in assay [7] and in [8] was “inactive” in each case. Further, the Potency result in [9], in assay [12], in [18], in assay [13], in assay [19] and in assay [14] was “inactive” throughout. Besides, the compound was called inactive in [4], in [5] and in [10]. Further, the max response in [11] is 3.8%.
For the compound `O=C(O)c1ccccc1[N+](=O)[O-]`, the Potency entry in [1], in assay [2], in assay [3], in [20], in assay [6] and in assay [7] was “inactive” in each case. Moreover, the Potency result in assay [17], in [9], in [12], in [18], in assay [13] and in [14] was “inactive” in each case. Also, the compound was classed as inactive in [4], in [5] and in assay [10]. In assay [11], the max response is 24.4%.
Consider `CC(C)=CCC/C(C)=C/C=N/O`, for which the Potency entry in [1], in assay [2], in [3], in assay [20], in assay [6] and in assay [7] was “inactive” in each case. Further, the Potency result in [8], in assay [9], in assay [18], in assay [13], in assay [19] and in assay [14] was “inactive” throughout. In addition, the compound was called inactive in assay [4], in [5] and in assay [10]. Also, the max response in [11] is -25.1%.
As to `Nc1ncnc2c1ncn2[C@@H]1O[C@H](CO)[C@@H](O)[C@H]1O`, the Potency entry in [1], in assay [2], in [20], in assay [6], in [7] and in assay [8] was “inactive” each time. Moreover, the Potency entry in [9], in [12], in assay [18], in [13], in assay [19] and in assay [14] was “inactive” throughout. In addition, the Potency in assay [3] was 31 µM (active). Also, the compound was classed as inactive in assay [5] and in assay [10]. Moreover, the max response in [11] was 6.09%.
As for `CCCCOC(=O)CC#N`, the Potency entry in assay [1], in assay [2], in assay [20], in assay [6], in assay [7] and in assay [8] was “inactive” in each case. In addition, the Potency result in assay [17], in assay [9], in assay [12], in assay [18], in assay [13] and in assay [19] was “inactive” each time. In assay [14], the Potency entry was “inactive”. The call in [4], in assay [5] and in [10] was inactive. In [11], the max response is 7.32%.

Source of the values: PubChem BioAssay (Tox21).
